Hits are enriched below; roughly 3% of the tested compounds scored in any of these assays.
Nrf2 ARE act = qHTS of Nrf2 Activators; AREc32 ARE-luciferase reporter (MCF7-derived line), luminescence, 24 h; 410,000 tested, 0.31% active; Potency, µM (titrated, usually from 46.1 µM), for inactives: top-dose activation, actives largely listed as activators; note: potency is the fitted concentration of half-maximal effect; % of control where 0% means no effect; nearly all actives have a fitted effect of over 65% in size
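For detection, Steady-Glo was added and plates sat 30 min at RT; before that, AREc32_Fluc cells grown overnight in OPTI-MEM/5% FBS had been treated with 23 nL compound for 24 hr at 37 deg C.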
D3 antag = qHTS of D3 Dopamine Receptor Antagonist: qHTS | D3R cells, DiscoveRx beta-arrestin luminescence, antagonist mode; hits give low values | 360,000 tested, 2.5% active | max response, negative = inhibition, % | D(3) dopamine receptor (Homo sapiens), P35462 | AID 652054, 2013; in the data active = max response below about -50%; inconclusive = no clear call, values can overlap the other calls; note: % is set by controls: 0 for no effect and ±100 for the full control effect
Target sequence (P35462 whole entry, looked up): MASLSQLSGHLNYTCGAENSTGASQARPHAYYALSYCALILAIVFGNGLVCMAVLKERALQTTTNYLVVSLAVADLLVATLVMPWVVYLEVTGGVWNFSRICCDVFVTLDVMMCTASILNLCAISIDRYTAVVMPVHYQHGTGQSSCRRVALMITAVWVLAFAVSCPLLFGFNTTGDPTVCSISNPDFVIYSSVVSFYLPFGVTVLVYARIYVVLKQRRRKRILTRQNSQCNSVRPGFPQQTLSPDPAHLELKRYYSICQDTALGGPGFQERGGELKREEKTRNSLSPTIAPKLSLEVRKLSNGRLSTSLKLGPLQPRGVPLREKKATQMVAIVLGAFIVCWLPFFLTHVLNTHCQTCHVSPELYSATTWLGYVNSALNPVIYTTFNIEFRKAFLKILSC
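Cells plated overnight at 1500 cells/well, then exposed to library compounds with dopamine controls for 90 minutes at 37 degrees C. DiscoveRx reagent added for 30–60 minutes at room temperature; luminescence read, quantitative HTS format.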
Glioma ERSR ind = qHTS for Inducers of the Endoplasmic Reticulum Stress Response (ERSR) in Human Glioma: qHTS; Potency, µM, for inactives: top-dose activation, actives largely listed as activators; U87-MG GRP78 promoter luciferase reporter, 16 h; 420,000 tested, 0.02% active; AID 602332, 2012; note: potency is the fitted concentration of half-maximal effect; series mostly up to about 76 µM; % of control where 0% means no effect; nearly all actives have a fitted effect of over 35% in size
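Stably transfected U87-MG human glioma cells carrying a GRP78-based luminescent sensor were seeded at 1000 cells/well, pin-dosed with compounds and incubated 16 h. Luciferase reagent was then added, and end-point luminescence was read after 10 min at room temperature.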
DRD3 agonist = qHTS of D3 Dopamine Receptor Agonist: qHTS; D(3) dopamine receptor (Homo sapiens), P35462; D3R DiscoveRx beta-arrestin cells, luminescence, 90 min; max activation, %; 410,000 tested, 0.58% active; in the data active = max activation above about 30%; note: 0% is about no effect
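Agonist mode: compounds and dopamine controls were applied to plated cells for 90 min at 37 degrees C after an overnight attachment at 1500 cells/well. Luminescent read-out followed 30 - 60 minutes at room temperature with DiscoveRx detection reagent.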
The depositor's hits bear a star; ? = inconclusive; nt = no result given; ! = a repeat was not active; [ ] = another dose, or the depositor's remark. Unless noted, calls come from the whole dose curve; as a rule, active = well fitted curve in the direction sought with a large enough effect; inconclusive = small, poorly fitted or top-dose-only effect, or another doubt; inactive = no such curve, though single readings can be large; an effect the other way counts as inactive or inconclusive.

SMILES | Nrf2 ARE act | D3 antag | Glioma ERSR ind | DRD3 agonist
COc1ccc(C(=O)N2CCN(c3ccccc3OC)CC2)cc1 | 0% | 5 | -1% | -1
CN(C)S(=O)(=O)c1ccc(S(=O)(=O)Nc2ccc3c(c2)oc2ccccc23)cc1 | 4% | 11 | -2% | 11
O=c1[nH][nH]cc1C=Nc1ccccc1O | 13µM* | 22 | -6% | 4
CN(C)CCOC(c1ccccc1)c1ccccc1 (tested in a mixture with another compound) | 0% | -67* | -1% | -77
COc1cccc(N2CCN(Cc3ncc(-c4ccccc4)o3)CC2)c1 | 0% | -56* | -6% | 4
COc1ccccc1N1CCN(CCn2c(=O)[nH]c3c([nH]c4ccccc43)c2=O)CC1 | nt | nt | -5% | nt
CN(Cc1ccccc1O)CC1CCCN(CCc2ccc(Cl)cc2)C1 (centres undefined) | 10% | -55* | -4% | -6
O=C(O)c1cc(-n2nnnc2SCc2ccccc2F)ccc1Cl | 2% | 7 | -2% | 1
CN1CCC(=C2c3ccccc3C(O)c3ccccc32)CC1 (centres undefined) | 0% | -80* | 1% | 2
CN(CCO)C(=O)c1cn(C2CCCN(Cc3ccc4ccccc4c3)C2)nn1 (centres undefined) | nt | nt | -5% | nt
CCOC(=O)c1nnc2cc(-c3ccc(Br)cc3)nn2c1C | 3% | 15 | 1% | 5
CCOc1ccccc1OCCOCCOc1ccccc1[N+](=O)[O-] | 4% | 7 | -1% | 3
Cc1cc(Cl)ccc1Oc1ncc(CN2CCN(c3ccccc3)CC2)s1 | 0% | 27 | 4% | 25
COc1cccc(C(=O)Nc2ccccc2OCc2cc(=O)n3ccccc3n2)c1 | 8% | nt | -3% | -12
CCCCCCCCCCCCCCCC[n+]1cccc(C(=O)N(CC)CC)c1 | -2% | -74*! | -7% | -11
O=C(N/N=C\c1cccc(F)c1)c1ccc(Cn2cc(Br)c([N+](=O)[O-])n2)o1 | 3% | -87* | -4% | -14
CCOC(=O)[C@]12CCCC=C1N(Cc1ccc3c(c1)OCO3)C(=O)[C@H](CC(=O)NCCCCc1ccccc1)C2 | 3% | -51* | nt | 0
COc1ccc(C(C)(C)C)cc1NC(=O)COC(=O)c1cnc(C)cn1 | -1% | -65* | -2% | -13
Cc1ccc(NC(=O)c2cccs2)cc1S(=O)(=O)Nc1cccc(Cl)c1 | 0% | 13 | -6% | 1
O=C(c1ccc2c(c1)OCO2)C1CCCN(C2CCN(CCc3ccccc3)CC2)C1 (centres undefined) | 3% | -84* | -3% | -26
Cc1ccc(CNC(=O)Nc2nnc([C@@H]3C[C@H](O)[C@@H](CO)O3)s2)cc1 | 0% | -63* | 0% | -15
Cc1cnc(-n2ncc(C(=O)NCCN3CCOCC3)c2C2CC2)nc1-c1cccs1 | nt | nt | 0% | nt
C/C(=N\Nc1ccc([N+](=O)[O-])cc1)c1cc2ccccc2o1 | 22% | -25 | -1% | -11
O=C1CN(CCN2CC(=O)NC(=O)C2)CC(=O)N1 | nt | nt | -3% | nt
COCCNCCCOc1ccc(Br)cc1Cl | 7% | -78* | -2% | -24
SMILES | Nrf2 ARE act | D3 antag | Glioma ERSR ind | DRD3 agonist
CCOC(=O)NNc1ccc(N(CC)CC(C)O)nn1 (centres undefined) | nt | nt | -3% | -5
CCN1CCc2c(sc(NC(=O)Cc3ccccc3)c2C(=O)OC)C1 | 4% | -103* | -4% | -18
Cc1cc(-c2ccnc(-n3ncc(C(=O)NCC4COCCO4)c3C3CC3)n2)c(C)s1 (centres undefined) | nt | nt | 6% | nt
CCOc1cc(N(CC)CC)ccc1/C=C(/C#N)c1nc2ccccc2[nH]1 | 3% | -54* | 5% | -7
COc1ccc(O)c(CN2CCC3(CCC(CNC(=O)C4CCCO4)O3)CC2)c1 (centres undefined) | nt | nt | -6% | nt
Nc1nonc1C(=O)NCCNCc1ccccc1 | 0% | 0 | -2% | -13
COc1cc(-c2ccc(Cl)cn2)cc2c1OCCN(S(=O)(=O)C[C@]13CC[C@H](CC1=O)C3(C)C)C2 | nt | nt | -2% | nt
CCC(=O)c1ccc(OCC(O)CN2CCN(C(c3ccccc3)c3ccccc3)CC2)cc1 (centres undefined) | 6% | -88* | -2% | -62
CN1CCC(NC(=O)C2(C)CCN2Cc2ccc3ccccc3c2)CC1 (centres undefined) | -1% | 11 | -1% | -7
Cc1c(C(=O)O)oc2ccc(S(=O)(=O)N3CCCC3)cc12 | 0% | 40 | -4% | 4
Cc1c(C)c2cccnc2c2ncccc12 | 4% | -103* | -8% | -21
O=S(=O)(c1ccc2ccccc2c1)n1nc(-c2ccco2)nc1NCc1ccc(F)cc1 | 3% | nt | 0% | 7
COc1cccc(-c2ccnc(-n3ncc(C(=O)NCc4cccnc4)c3C3CC3)n2)c1 | nt | nt | -1% | nt
OCC1(CCc2ccccc2)CCCN(C/C=C/c2ccccc2)C1 (centres undefined) | 1% | -68* | -3% | -23
COc1cccc(-c2ncc3ccccn23)c1 | 13% | 20 | -1% | 1
O=C(C=Cc1cccs1)c1cccs1 | 22µM* | 24 | 3% | -15
COc1ccc(C(c2nnnn2CCc2ccccc2)N2CCN(C3CCCC3)CC2)cc1 (centres undefined) | 0% | -85* | -4% | 0
COc1cccc(/C=N/Nc2ncnc3scc(-c4ccccc4)c23)c1OC | 13% | 42 | -2% | 36*
CCC1CN(C(=O)Nc2cccc3c2CCCC3)c2cc(Cl)ccc2O1 (centres undefined) | 1% | nt | -3% | 1
Cc1ccc(C(=O)N/N=C\c2cc3c(cc2Br)OCO3)s1 | 3% | -66* | -8% | -35
O=C1C(Cl)=C(NCCN2CCCCC2)C(=O)c2ccccc21 | -3% | -63* | -16% | -22
CCn1c(/C=C/c2ccccc2C)nc2ccccc2c1=O | 27% | -9 | 1% | -4
CCn1nc(C)cc1C(=O)N1CCC2(CC1)c1ccccc1[C@@H](NC(=O)c1cccnc1)[C@@H]2O | nt | nt | -5% | nt
COc1ccc(-c2noc(CSc3nnc(-c4ccncc4)n3-c3cccc(C)c3)n2)cc1OC | 14% | nt | 1% | 10
COc1ccc(C(=O)c2c(-c3ccc(OC)cc3)oc3ccccc23)cc1 | 1% | -63* | 0% | -21
O=[N+]([O-])c1ccc(OCC(O)CN2CCN(c3ccccc3F)CC2)cc1 (centres undefined) | 0%[9.22 µM] | -19 | -1% | 59*
O=C(CC(C(=O)c1ccccc1)c1ccccc1)c1ccccc1 (centres undefined) | 0% | 26 | -2% | 12
COc1ccccc1/C=C/c1nc2ccccc2[nH]1 | nt | nt | -5% | nt
CN(C)CCOC(c1ccccc1)c1ccccc1 | -2% | -52*! | -3% | -71

Screening results from PubChem BioAssay.
